Measurements as given in PubChem BioAssay AID2578 (National Center for Advancing Translational Sciences (NCATS), 2010).
The source made the active and inactive calls. The call rests on the fitted dose curve; in most records, active means well fitted curve in the direction sought with a large enough effect; inactive means no such curve, though single readings can be large or run the other way.

These molecules were tested against Alpha-galactosidase A (Homo sapiens) (UniProt P06280) (assay: qHTS Assay for Inhibitors and Activators of N370S glucocerebrosidase as a Potential Chaperone Treatment of Gaucher Disease: Alpha-Galactosidase Counterscreen). Conditions: purified enzyme, 4-MU-alpha-Gal fluorescence, 20 min; series mostly up to 57.5 µM.
Alpha-galactosidase A (Homo sapiens), sequence (P06280 whole entry, looked up): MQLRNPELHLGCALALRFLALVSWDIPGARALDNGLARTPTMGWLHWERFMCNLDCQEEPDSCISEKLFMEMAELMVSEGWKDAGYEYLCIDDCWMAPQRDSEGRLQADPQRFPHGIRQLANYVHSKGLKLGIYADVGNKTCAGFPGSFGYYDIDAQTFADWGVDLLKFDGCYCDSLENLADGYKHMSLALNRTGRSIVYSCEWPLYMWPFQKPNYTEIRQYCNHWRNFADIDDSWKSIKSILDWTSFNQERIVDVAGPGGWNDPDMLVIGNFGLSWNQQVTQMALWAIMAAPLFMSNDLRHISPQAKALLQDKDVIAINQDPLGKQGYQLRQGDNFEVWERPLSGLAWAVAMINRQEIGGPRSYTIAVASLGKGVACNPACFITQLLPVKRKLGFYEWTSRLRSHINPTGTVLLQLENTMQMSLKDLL
Source text: NIH Chemical Genomics Center [NCGC] NIH Molecular Libraries Probe Production Centers Network [MLPCN] MLPCN Grant: MH086442-01 Assay Submitter (PI): Wei Zheng Glucocerebrosidase (GC) catalyzes the hydrolysis of beta-glucocerebroside to glucose and ceramide in lysosomes. Mutations in the glucocerebrosidase gene result in Gaucher disease, an autosomal recessive lysosomal storage disorder. Many of the mutations encountered in patients with Gaucher disease are missense alterations that may cause misfolding, decreased stability and/or mistrafficking of this lysosomal protein. […] These inhibitors include iminosugar analogs and three non-iminosugar inhibitors identified from a previous HTS of 62,000 compounds with the wild type recombinant enzyme. However, the enhancement of enzyme activity by the chaperone action of an enzyme inhibitor must be balanced against the direct inhibition of the enzyme. An enzyme activator could also function as a chaperone by binding to the enzyme and helping to correct its misfolding and mistrafficking. While activators for GC have not yet been identified, they may have better therapeutic potential than inhibitors. Therefore the discovery and development of chemical activators may provide a new strategy for the chaperone therapy. To characterize compound selectivity, selected hits from the primary screen were screened against purified alpha-galactosidase, a related sugar hydrolase. Alpha-galactosidase is a homodimeric glycoprotein that hydrolyzes the terminal alpha-galactosyl moieties from glycolipids and glycoproteins.
NCGC Assay Protocol Summary: This is a fluorogenic enzyme assay with 4-Methylumbelliferyl alpha-D-galactopyranoside as the substrate and human […] as the enzyme preparation. Upon the hydrolysis of this fluorogenic substrate, the resulting product, […]. 4-Methyllumbelliferone, can be excited at 365 nm and emits at 440 nm. This fluorescence which can be detected by a standard fluorescence plate reader. Data were normalized to the controls for basal activity (without enzyme) and 100% activity (with enzyme). In the AC50 values were determined from concentration-response data modeled with the standard Hill equation. Assay buffer: 50 mM citric acid (titrated with potassium phosphate to pH 4.5), 0.005% Tween-20, pH 4.5. (pH 4.5 is an optimal condition for this enzyme assay) 1536-well assay protocol for the human alpha-galactosidase: (1) Add 2 ul/well of enzyme (12 nM final) (2) Add 23 nL compounds in DMSO solution. The final titration was 0.7 nM to 77 uM. (3) Add 1 ul of substrate ([…]) (4) Incubate at room temperature for 20 min. (5) Add 2 ul stop solution (1M NaOH and 1M Glycine mixture, pH 10) (6) Detect the assay plate in a ViewLux plate reader (PerkinElmer) with Ex=365 nm and Em=440nm. Keywords: MLSMR, MLPCN, NIH Roadmap, qHTS, NCGC, : Alpha-galactosidase, Fabry Disease, pharmacological chaperone, chaperone therapy
With `COc1ccc(-c2nc(N3CCN(S(=O)(=O)c4ccccc4)CC3)c3ccccc3n2)cc1` the outcome was “inactive”. For `O=S(=O)(c1ccc(C(F)(F)F)cc1)N1CCN(c2nc(-c3cccs3)nc3ccccc23)CC1`, the outcome was “inactive”. With `O=S(=O)(c1ccc(Cl)cc1)N1CCN(c2nc(-c3cccc(Br)c3)nc3ccccc23)CC1` the outcome was “inactive”. For `Cc1ccc(S(=O)(=O)N2CCN(c3nc(-c4cccs4)nc4ccccc34)CC2)cc1`, the outcome was “inactive”. In the case of `N#Cc1ccccc1S(=O)(=O)N1CCN(c2nc(-c3ccccc3)nc3ccccc23)CC1`, the outcome is reported as “inactive”. In the case of `O=S(=O)(c1ccc(F)cc1)N1CCN(c2nc(-c3cccs3)nc3cc(Cl)ccc23)CC1`, the outcome is reported as “inactive”. `O=S(=O)(c1ccc2ccccc2c1)N1CCN(c2nc(-c3cccs3)nc3ccccc23)CC1` was tested, and the outcome was “inactive”. `O=S(=O)(c1ccc2c(c1)CCCC2)N1CCN(c2nc(-c3cccs3)nc3ccccc23)CC1` was tested, and the outcome was “inactive”. With `O=S(=O)(c1ccc(F)cc1)N1CCN(c2nc(-c3cccs3)nc3ccccc23)CC1` the outcome was “inactive”. With `COc1ccc(S(=O)(=O)N2CCN(c3nc(-c4cccs4)nc4ccccc34)CC2)cc1OC` the outcome was “inactive”. With `O=[N+]([O-])c1ccccc1S(=O)(=O)N1CCN(c2nc(-c3ccccc3)nc3ccccc23)CC1` the outcome was “inactive”. In the case of `O=S(=O)(c1cccc(C(F)(F)F)c1)N1CCN(c2nc(-c3cccs3)nc3cc(Cl)ccc23)CC1`, the outcome is reported as “inactive”. `O=S(=O)(c1cccc(Cl)c1)N1CCN(c2nc(-c3ccccc3)nc3ccccc23)CC1` was tested, and the outcome was “inactive”. `NS(=O)(=O)c1ccc(S(=O)(=O)N2CCN(c3nc(-c4cccs4)nc4ccccc34)CC2)cc1` was tested, and the outcome was “inactive”. `CC(C)(C)c1ccc(S(=O)(=O)N2CCN(c3nc(-c4ccccc4)nc4ccccc34)CC2)cc1` was tested, and the outcome was “inactive”. For `O=[N+]([O-])c1ccc(S(=O)(=O)N2CCN(c3nc(-c4ccccc4)nc4ccccc34)CC2)cc1`, the outcome was “inactive”. With `COc1ccc(S(=O)(=O)N2CCN(c3nc(-c4cccs4)nc4ccccc34)CC2)cc1` the outcome was “inactive”. `O=S(=O)(c1ccc(Br)cc1)N1CCN(c2nc(-c3cccs3)nc3ccccc23)CC1` was tested, and the outcome was “inactive”. `O=[N+]([O-])c1ccc(S(=O)(=O)N2CCN(c3nc(-c4cccs4)nc4ccccc34)CC2)cc1` was tested, and the outcome was “inactive”. With `O=S(=O)(c1ccccc1Cl)N1CCN(c2nc(-c3cccs3)nc3ccccc23)CC1` the outcome was “inactive”. With `O=S(=O)(c1ccc(F)cc1)N1CCN(c2nc(-c3ccc(F)cc3)nc3cc(Cl)ccc23)CC1` the outcome was “inactive”. `N#Cc1ccccc1S(=O)(=O)N1CCN(c2nc(-c3cccs3)nc3ccccc23)CC1` was tested, and the outcome was “inactive”. `O=S(=O)(c1ccccc1Br)N1CCN(c2nc(-c3cccs3)nc3ccccc23)CC1` was tested, and the outcome was “inactive”. With `O=S(=O)(c1ccc2c(c1)CCC2)N1CCN(c2nc(-c3ccccc3)nc3ccccc23)CC1` the outcome was “inactive”. With `O=S(=O)(c1ccc(F)cc1)N1CCN(c2nc(-c3ccccc3)nc3cc(Cl)ccc23)CC1` the outcome was “inactive”. `COc1ccc(-c2nc(N3CCN(S(=O)(=O)c4ccc(F)cc4)CC3)c3ccccc3n2)cc1` was tested, and the outcome was “inactive”. `CCOc1ccc(S(=O)(=O)N2CCN(c3nc(-c4ccccc4)nc4ccccc34)CC2)cc1` was tested, and the outcome was “inactive”. In the case of `O=[N+]([O-])c1cccc(S(=O)(=O)N2CCN(c3nc(-c4cccs4)nc4ccccc34)CC2)c1`, the outcome is reported as “inactive”. For `O=S(=O)(c1ccc(C(F)(F)F)cc1)N1CCN(c2nc(-c3ccccc3)nc3ccccc23)CC1`, the outcome was “inactive”. In the case of `O=[N+]([O-])c1cccc(S(=O)(=O)N2CCN(c3nc(-c4ccccc4)nc4ccccc34)CC2)c1`, the outcome is reported as “inactive”. For `O=S(=O)(c1ccccc1F)N1CCN(c2nc(-c3cccs3)nc3ccccc23)CC1`, the outcome was “inactive”. With `O=S(=O)(c1ccc(Br)cc1)N1CCN(c2nc(-c3ccccc3)nc3ccccc23)CC1` the outcome was “inactive”. For `O=[N+]([O-])c1ccccc1S(=O)(=O)N1CCN(c2nc(-c3cccs3)nc3ccccc23)CC1`, the outcome was “inactive”. For `CCOC(=O)c1ccc(S(=O)(=O)N2CCN(c3nc(-c4ccccc4)nc4ccccc34)CC2)cc1`, the outcome was “inactive”. `CC(=O)c1ccc(S(=O)(=O)N2CCN(c3nc(-c4cccs4)nc4ccccc34)CC2)cc1` was tested, and the outcome was “inactive”. For `O=S(=O)(c1ccc(OC(F)(F)F)cc1)N1CCN(c2nc(-c3ccccc3)nc3ccccc23)CC1`, the outcome was “inactive”. With `O=S(=O)(c1ccccc1Br)N1CCN(c2nc(-c3ccccc3)nc3ccccc23)CC1` the outcome was “inactive”. For `Cc1ccc(S(=O)(=O)N2CCN(c3nc(-c4ccccc4)nc4ccccc34)CC2)cc1`, the outcome was “inactive”. `O=S(=O)(c1ccccc1Cl)N1CCN(c2nc(-c3ccccc3)nc3ccccc23)CC1` was tested, and the outcome was “inactive”. `O=S(=O)(c1ccc(F)cc1)N1CCN(c2nc(-c3cccc(Br)c3)nc3ccccc23)CC1` was tested, and the outcome was “inactive”.
